# CHX counter: counter-screen for Shiga toxin inhibitors: cycloheximide protein synthesis inhibition | max response, % | hit rate 12% among 300,000 | cell reporter, cycloheximide protein synthesis inhibition counterscreen; in the data active means max response mostly above about 13%, no sharp cut-off; inactive means mostly below about 14%; further: read at 38.3 µM for the half of the compounds with a filed dose
# Shiga toxin inh: inhibitors of Shiga toxin in Vero cells; inhibition, % at 38.7 µM; Vero cells, Shiga toxin protein synthesis inhibition reporter; hit rate 9.2% among 290,000; in the data active means inhibition mostly above about 28%, no sharp cut-off; inactive means mostly below about 43%
# FMDV inh: foot and mouth disease virus antiviral activity. FMDV antiviral cell-based qHTS. Potency, µM (titrated, usually from 57.9 µM), most hits filed as inhibitors. hit rate 1.2% among 410,000; calls by dose curve; tested in HEK293T cells; further: read-out not given here; nearly all actives have a fitted effect of over 45% in size
# Sm TGR inh: inhibitors of Schistosoma mansoni thioredoxin glutathione reductase | AID 485364 | purified TGR, DTNB reduction, TNB absorbance 405 nm | Potency, µM (titrated, usually from 114 µM), usual class: inhibitors | hit rate 3% among 360,000; active means well fitted inhibition curve with a large enough effect; inconclusive means small, poorly fitted or top-dose-only effect; inactive means no such curve, though single readings can be large or run the other way; further: nearly all actives have a fitted effect of over 60% in size
#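 TGR 20 nM + NADPH 100 uM (dispensed conc.), cpd preinc 15 min RT; start with NADPH (500 uM addition) then DTNB (15 mM addition). Kinetic TNB absorbance, 405 nm filter. Four-parameter Hill fit across titration.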
# A number is an active result; 0 = inactive; ? = inconclusive; - = not tested or not shown; ! = not confirmed by another sample; [ ] = another dose, or the depositor's remark. Rows were chosen to be rich in hits. Some 12% of all compounds tested hit in one or more screens of this group.
SMILES,CHX counter,Shiga toxin inh,FMDV inh,Sm TGR inh
CCCCC[C@]12Cc3ccccc3C(O1)c1c(cc(C)oc1=O)O2,0,0,-,0[22.9 µM]
CCN(CC)S(=O)(=O)c1ccc2c(c1)c(=O)c(C(=O)N(C)Cc1ccccc1)cn2C,-,-,0,0
CCC(Cn1nnc2ccccc2c1=O)NC(=O)Nc1ccccc1OC (stereo unspecified),-,-,0,0
CCOC(=O)c1sc2nc3n(c(=O)c2c1C)CCC(C)CC3 (stereo unspecified),0,0,-,0
CCCCOc1ccc(C(=O)NN2CCOCC2)cc1,-,-,0,-
O=C(COC(=O)/C=C/c1ccco1)NC1CCCCC1,-,-,0,13µM
CN(C)S(=O)(=O)c1ccc(NC(=O)c2cc3ccccc3o2)cc1,20,130,0,0
Cc1cc2c(cc3c(SCc4cccc(F)c4)nnc(C)n32)o1,-,-,0,0
COc1cc(N=c2ssnc2Cl)c(OC)cc1Cl,0,0,?,?
C[C@@H]1OC(O[C@H]2[C@H](Oc3cc(O)c4c(=O)c(O)c(-c5ccc(O)cc5)oc4c3)O[C@H](CO)[C@@H](O)[C@@H]2O)[C@H](O)[C@H](O)[C@H]1O (stereo partly specified),0,0,-,-
COCC(C)N1CCC(Oc2cccc(C(=O)NCCc3ccccc3)c2)CC1 (stereo unspecified),59,107,0,0
COc1cccc(OC)c1C1=Nn2c(nnc2-c2ccccc2O)SC1,0,0,-,-
Cc1ccc(C2NC(=O)NC3=C2CCc2ccccc23)cc1 (stereo unspecified),57,71,?,40µM
Cc1ccc(C(=O)NCCCc2ccccc2)c(Cl)c1,37.5,-,0,0
CC1=CC(C/C(C)=C/COc2ccc3ccc(=O)oc3c2)OC1=O (stereo unspecified),16,24,0,0
Cc1cc(C(=O)OCC(=O)Nc2cc(S(=O)(=O)N(C)C)ccc2Cl)c2ccccc2n1,0,86,0,0
CN1CCCNc2nc3ccccc3nc21,35,84,0,0
CCOC(=O)c1[nH]c(C)c(CCC(=O)N2CCN(c3cc(Cl)ccc3C)CC2)c1C,-,-,?,0
CCCOc1ccc(C(=O)Nc2ccc(NC(=O)c3ccccc3)c(C)c2)cc1,-,-,0,0
CCCNC(=S)Nc1cccc(C(F)(F)F)c1,0,0,0,0
Cc1ccc(S(=O)(=O)CC(CN2CCCCC2)N2CCCCC2)cc1 (stereo unspecified),0,0,28µM,-
Cc1cc(N2CCC(C(=O)Nc3ccc(F)cc3C)CC2)n2nc(C)c(-c3ccc(Cl)cc3)c2n1,-,-,0,0
COC(=O)CC1Oc2ccc(Cl)cc2-n2cc(-c3ccc(C)cc3)nc21 (stereo unspecified),-,-,0,?
CC(C)(C)S(=O)(=O)c1cnc2c(-c3ccsc3)cnn2c1N,49,0,0,0
Cc1ccc(C(=O)CSc2cnc3ccccc3n2)cc1C,63,70,?,0
SMILES,CHX counter,Shiga toxin inh,FMDV inh,Sm TGR inh
CCOC(=O)c1sc(Nc2cccc(Cl)c2)nc1C,51,70,0,0
C=CCn1c(C)cc(C(=O)COC(=O)[C@@H](NC(=O)c2ccccc2Cl)C(C)C)c1C,39.6,19.1,?,0
CCc1nnc(NS(=O)(=O)c2ccc(N/C=C\C(=O)c3ccc(C)cc3)cc2)s1,28,103,0,0
O=c1ccc2ccccc2[nH]1,0,0,-,-
CCN(CC)C(=O)Cn1c(=O)n(-c2ccc(Cl)cc2)c(=O)c2c3c(sc21)CCC3,-,-,0,0
S=c1nc[nH]c2nc[nH]c12,0,0,?,16µM!
COc1ccc(C(=O)Nc2ccc(/C(C)=N/NC(=O)c3ccncc3)cc2)cc1,26,0,-,0
COc1cc(CNC(=O)c2cnc3c(-c4cccc(C)c4)c(C)nn3c2C)cc(OC)c1OC,-,-,0,0
CC(C)C(C)NC(=O)Cn1cnc2c(oc3ccccc32)c1=O (stereo unspecified),16.9,0,0,0
O=C1CCCCN1CCC(=O)N1CCCC(N2CCN(c3cccc(Cl)c3)CC2)C1 (stereo unspecified),24,35,0,0
O=C(N/N=C\c1c[nH]c2ccccc12)c1ccc(O)cc1,39.2,63.2,0,0
Cc1cc(C)cc(Nc2cc(C(=O)NC3CCC(C)CC3)c3ccccc3n2)c1 (stereo unspecified),-,-,0,0
COc1cc(-c2noc(-c3ccco3)n2)cc(OC)c1OC,18,80,0,0
O=C(NC(=Nc1nc2ccccc2o1)NC(=O)c1ccccc1)c1ccccc1,0,0,0,0
COC(=O)C#CC(=O)OC,0,0,-,-
O=C(Cc1ccc(Cl)cc1)c1c[nH]c(C(=O)NCc2cccnc2)c1,0,0,7.94µM,0
CC(=O)c1c(C)[nH]c(C(=O)Nc2cccc(S(=O)(=O)N3CCOCC3)c2)c1C,0,0,0,0
O=C(NCCn1cc(SCc2ccc(F)cc2)c2ccccc21)c1cccs1,-,-,?,0
CCOC(=O)c1c(C)[nH]c(C)c1S(=O)(=O)N1CCN(c2ccc(Cl)cc2)CC1,-,-,0,0
O=C(Nc1sc2c(c1-c1nc3ccccc3[nH]1)CCCC2)C1CCCC1,21,0,0,0
N/C(=N\OC(=O)CC1CCCCC1)c1cccnc1,26.5,0,0,0
Cn1c(N)c(C(=O)COC(=O)Cc2cccs2)c(=O)n(C)c1=O,-,-,0,-
COc1cccc(-c2ccc(O)c(CNCc3cccc(OC)c3OC)c2)n1,-,-,0,-
CCN1CCOC(=O)C1CC(=O)Nc1cc(C)ccc1OC (stereo unspecified),-,-,0,18µM
O=C(Nc1cccc(F)c1)C1CCN(c2nnnn2-c2ccccc2)CC1,0,0,18µM,?
SMILES,CHX counter,Shiga toxin inh,FMDV inh,Sm TGR inh
CC(=O)c1ccc(NC(=O)c2sc(-n3nc(C)c(CCC(C)C)c3C)nc2C)cc1,-,-,0,0
N#C/C(=C(/O)c1cccc(F)c1)c1nc2ccccc2s1,12,0,0,0
CCOC(=O)CNc1ncnc2c1nnn2C,-,-,0,0
Cc1cnc(NC(=O)C2CCCO2)s1 (stereo unspecified),0,0,0,0
CCN(c1cc(C)cc(C)c1)S(=O)(=O)c1nnc(NC(=O)C2CCCCC2)s1,-,-,0,0
COc1ccc(CNC(=O)C2CCN(S(=O)(=O)c3cccc(-c4noc(C)n4)c3)CC2)cc1,-,-,0,0
Cc1ccccc1S(=O)(=O)NC1OC(=O)C(Cl)=C1Cl (stereo unspecified),0,0,?,3.2µM
CCOc1ccc(NC(=O)c2cnsn2)cc1,30,55,0,0
Cn1nnc2cc(NC(=O)Nc3cccc(Cl)c3)ccc21,37.5,51.9,0,0
Cc1ccc(/C=C/C(=O)Nc2cc(=O)n(C)c(=O)n2C)o1,0,0,0,7.94µM
O=C(CSc1nnc(NC(=O)c2ccccc2F)s1)NC1CCCC1,27,65,0,0
C/C(=N\NC(=O)C(=O)Nc1cc(Cl)ccc1Cl)c1ccncc1,0,0,0,0
CC(C)n1cnnc1SCC(=O)Nc1cccc(S(=O)(=O)N(C)c2ccccc2)c1,0,0,0,0
CN(C)/C=N/c1nc(-c2ccc3ccccc3c2)cs1,47,61,0,?
COCC1CCCCN1C(=O)c1ccc2nc(Cc3ccc(OC)c(OC)c3)oc2c1 (stereo unspecified),12,0,0,0
COc1cc2c(cc1NC(=O)C(C)OC(=O)c1ccc(S(=O)(=O)Nc3ccccc3Cl)cc1)oc1ccccc12 (stereo unspecified),24,31,0,0
C[C@@H]1C=C[C@](Cc2ccccc2)(C(=O)NCC2CC2)N1C(=O)c1ccccc1,70,173,0,0
Cn1cc([N+](=O)[O-])c(C(=O)Nc2ccc(Br)cn2)n1,25.0,52.2,0,0

# Source: PubChem
